We go through 89 compounds from PubChem BioAssay AID743279 (National Center for Advancing Translational Sciences (NCATS), 2014).

Structures are written as SMILES. Out of some 360,000 compounds screened, about 17,000 (4.7%) were called active. About 5% were inconclusive and are not listed. Cut-off read from the data, not from the text of the source: active = activity change below about -50%; inconclusive = mostly about -30% to -49%; inactive = weaker than that. Many of the other results were omitted from the sample, so actives are more common in it than they were.
% is set by controls: 0 for no effect and ±100 for the full control effect.

The nature of this test: qHTS for Inhibitors of Inflammasome Signaling: IL-1-beta AlphaLISA Primary Screen. The conditions noted are these: THP-1 LPS/ATP IL-1B secretion, 16 h; at 57.5 µM, hits give low values. In a few lines: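 Secreted IL-1B measured by AlphaLISA bead assay after 16 h compound exposure of THP-1 cells; compounds (final up to 57.5 uM) added 1 h before LPS (250 ng/mL) and ATP (1.25 mM) stimulation; lower signal means less secretion.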
For orientation: qHTS replaces the single test concentration by a dilution series.
On to `O=C1C(=O)N(CC2COc3ccccc3O2)c2ccccc21` (centres undefined), for which the activity change is 11.2% (inactive). Take `O=c1[nH]c(NCCO)nnc1Cc1ccc(Cl)cc1`: the activity change was -0.873% (inactive). `Cc1ccn2c(-c3csc(Nc4ccc(C(=O)O)cc4)n3)c(C)nc2c1`: the activity change is 30.5% (inactive). Regarding `CCn1cc(C(=O)NC2CCCCCC2)c(=O)c2cc(S(=O)(=O)N3CCCCC3)ccc21`, the activity change was -14.9% (inactive). `Cc1c(NC(=O)Nc2ccccc2Cl)sc(=S)n1C`: the activity change was -4.03% (inactive). With `Cc1ccc(NC(=O)CN(C)C(=O)c2cccc(S(=O)(=O)N3CCCC3)c2)cc1`, the activity change is 8.98% (inactive). With `COc1ccc(C(O)(C2CCCCC2)C(CN2CCCC2)c2ccccc2)cc1` (centres undefined), the activity change is -54.5% (active). For the compound `COCCN(CCOC)S(=O)(=O)c1ccc(/C(O)=C(\C#N)c2nc3ccccc3[nH]2)cc1`, the activity change is -11.3% (inactive). As to `Cc1ccc(Nc2nc(C)cc(C)c2C(N)=O)cc1`, the activity change is 19.4% (inactive).

As for `Cc1cc(C)cc(Oc2nc3c(C)cccn3c(=O)c2/C=C(\C#N)C(=O)NC2CCS(=O)(=O)C2)c1` (centres undefined), the activity change is -109% (active). Take `O=C(Nc1cccc(C(F)(F)F)c1)c1ccc(N2CCNCC2)c([N+](=O)[O-])c1`: the activity change was -82.2% (active). For `CN(C(=O)COC(=O)c1cc(=O)[nH]c2ccccc12)C1CCCCC1` the value was 0% (inactive); for `O=C(CSc1ncnc2sccc12)N1CCN(C(=O)c2cccs2)CC1`, -0.616% (inactive); for `O=C(NCCO)c1cccc(-c2cccc3nccn23)c1`, 81.9% (inactive).

Take `Cc1cccc(NC(=S)N2CCC(C(=O)c3ccc(F)cc3)CC2)c1`: the activity change was -26.4% (inactive). Regarding `O=C(Nc1ccccc1C(=O)Nc1ccncc1)c1ccc([N+](=O)[O-])cc1`, the activity change is -6.48% (inactive). For `O=C1C2C3C=CC(C4CC34)C2C(=O)N1/N=C/c1ccc(-c2ccccc2[N+](=O)[O-])o1` (centres undefined) the value was 5.29% (inactive); for `COc1ccc(NC(=O)CSc2nnc(-c3ccccc3F)n2C2CC2)cc1S(N)(=O)=O`, 15.5% (inactive); for `COc1cc(F)ccc1-c1cc(C(=O)NCC2CCCCC2)[nH]n1`, -19.4% (inactive). As for `CCCC(=O)N1CCC1(C)C(=O)NS(=O)(=O)c1ccc(Cl)cc1` (centres undefined), the activity change is 26% (inactive). With `Cc1onc(NC(=O)c2ccc([N+](=O)[O-])o2)c1Br`, the activity change was -79.8% (active). For `O=C(CCc1nc2ccccc2c(=O)[nH]1)OCC(=O)c1cccc(Cl)c1` the value was 0% (inactive); for `CC(=O)Nc1ccc(NC(=O)COC(=O)c2ccccc2C(=O)c2ccccc2)cc1`, -29.6% (inactive); for `CNC(=O)C[C@H]1C(=O)N(c2ccc(OC)cc2)C[C@@H]1Cc1ccccc1`, -12.1% (inactive).

With `CC1(C(=O)Nc2cccc3c2CCCC3)CCN1C(=O)C1(c2ccccc2)CC1` (centres undefined), the activity change was 2.24% (inactive). To `C[C@H]1CN([C@@H](C)CO)C(=O)CCCn2nncc2CO[C@@H]1CN(C)S(=O)(=O)c1cccc(C#N)c1` belongs 22.7% (inactive). With `Cc1nnc(N/N=C/c2ccccn2)[nH]c1=O`, the activity change is 266% (inactive). As for `C[C@@H]1CN([C@@H](C)CO)C(=O)c2c(c3ccccc3n2C)-c2ccccc2CO[C@H]1CN(C)C(=O)C1CC1`, the activity change is 23% (inactive). Turning to `CCc1nc2c(OCC(N)=O)cccn2c1N(C)C(=O)c1ccc(OC)cc1`, the activity change was 3.49% (inactive). As to `CSc1ccccc1NC(=O)CN(C)CC(=O)Nc1cccc(Br)c1`, the activity change is -74.1% (active). Turning to `Cc1ccc(-c2nc3c(Cl)cc(C(F)(F)F)cn3c2Cc2cccc(Cl)c2)cc1`, the activity change was 41.1% (inactive).

As to `CCCCNS(=O)(=O)CCNCc1ccccc1OC`, the activity change is 3.56% (inactive). As to `Cc1ncoc1C(=O)N1CCCC(C(=O)c2ccc3c4c(cccc24)CC3)C1` (centres undefined), the activity change is -21.9% (inactive).

For `C=CCc1ccccc1OCC(O)CN1CCN(CCO)CC1` (centres undefined), the activity change was 9.73% (inactive).

For `CCCNC(=O)CCc1c(C)nc2c(c(C)nn2-c2ccccc2)c1C`, the activity change was -2.57% (inactive). On to `NC(c1csc(NC(=O)Nc2cccc(C(F)(F)F)c2)n1)C1CCCCC1` (centres undefined), for which the activity change is -111% (active). `CC(C)(C)NCc1cc(Br)ccc1OC1CCCC1`: the activity change was -13.9% (inactive). As to `O=[N+]([O-])c1ccc(N/N=C/c2ccccc2)cc1`, the activity change was -59.6% (active).

Consider `Brc1c(CSc2nncc3ccccc23)nc2ccccn12`, for which the activity change was -74% (active). To `O=C(Nc1cccc2c1CCCC2)C1CCN(C(=O)NC2CCCCC2)CC1` belongs 15.3% (inactive). Take `CC1(C)CC(CC(=O)O)C(=O)O1` (centres undefined): the activity change was -17% (inactive). For `O=C1C(Cl)=C(Oc2ccccc2)C(=O)c2ccccc21`, the activity change was -18% (inactive). For `COc1ccc(N(C(=O)c2snc(C(N)=O)c2N)C(C(=O)NC2CCCC2)c2ccco2)cc1OC` (centres undefined) the value was 37% (inactive); for `O=C(c1cccs1)N1C[C@H](n2cc(C3CC3)nn2)[C@@H](O)C[C@@H]1c1ccccc1`, 0.261% (inactive); for `c1ccc(Nc2nc(N3CCOCC3)c3ccccc3n2)cc1`, -109% (active). To `C[C@H]1CN([C@@H](C)CO)C(=O)CCCn2cc(nn2)CO[C@@H]1CN(C)S(=O)(=O)c1ccccc1C#N` belongs 4.98% (inactive); to `COC(=O)[C@]12CCCCC=C1N(Cc1ccccc1)C(=O)[C@H](CC(=O)NCc1ccc(C)o1)C2`, 42.5% (inactive); to `CCCCNc1nc2c(c(=O)n(C)c(=O)n2C)n1Cc1cccc(OC)c1`, -59.5% (active). Take `Cc1ccc(S(=O)(=O)N2CCN(C(=O)COC(=O)/C=C/c3cccc(Cl)c3)CC2)c(C)c1`: the activity change was 23.3% (inactive). Regarding `CCc1ccc2c(c1)NC(=O)C2(C)Cc1ccc(OC(F)(F)F)cc1` (centres undefined), the activity change is -20.9% (inactive). As to `O=C(Nc1ccc(Cl)cc1)c1csc([C@@H]2O[C@H](CO)[C@H](O)[C@H](O)[C@H]2O)n1`, the activity change is 17.3% (inactive). Take `CN(C)CCNC(=O)c1ccc(-c2cn3c(-c4ccc(Oc5ccccc5)cc4)cnc3cn2)cc1`: the activity change is -66.3% (active). For `CC(C)OCCCNC(=O)CN1C(=O)/C(=C/c2ccccc2F)Oc2ccccc21` the value was 14.1% (inactive); for `COc1ccc(N(C)C(=O)CCS(=O)(=O)c2cccc3nsnc23)cc1`, -11.5% (inactive). For `CCOc1ccccc1-c1cc(C(=O)N/N=C(\C)c2cccnc2)c2ccccc2n1`, the activity change is 6.38% (inactive).

Turning to `COCCNC(=O)C(c1ccc(C)o1)N(Cc1cccs1)C(=O)c1snc(C(N)=O)c1N` (centres undefined), the activity change is 18.9% (inactive).

For the compound `O=C(COC(=O)c1cc(-c2cccs2)nn1-c1ccccc1)Nc1cc([N+](=O)[O-])ccc1Cl`, the activity change is 21.3% (inactive). `NS(=O)(=O)c1ccc(NC(=S)Nc2ccc(Br)c(Cl)c2)cc1`: the activity change is -89% (active).

Take `CN(CC(=O)Nc1ccc(Cl)cc1)C(=O)c1ccc(COc2ccccc2)cc1`: the activity change is 5.98% (inactive). `C[C@@H]1CN([C@H](C)CO)C(=O)CCCn2cc(nn2)CO[C@H]1CN(C)S(=O)(=O)c1ccc(Oc2ccccc2)nc1`: the activity change was 17.8% (inactive). Take `CCC(Oc1ccccc1)C(=O)OCC(=O)Nc1c(C)nn(-c2ccccc2)c1C` (centres undefined): the activity change is 8.98% (inactive).

Turning to `CC1CCN(C2=NC(=O)/C(=C/c3ccc(O)cc3)S2)CC1`, the activity change is -16.5% (inactive). To `O=C(Cc1ccc(-c2ccccc2)cc1)NC(c1ccccc1)c1ccccc1` belongs 18.8% (inactive); to `NC(=O)C1CCN(C(=O)c2cn(-c3ccccc3)nc2-c2cccnc2)CC1`, -2.49% (inactive); to `COC(C/C=C/C(=O)[C@@H](C)OCc1ccccc1)OC`, -95.4% (active). In the case of `COc1ccc(NS(=O)(=O)c2ccc(N3CCOCC3)c(NC(=O)/C=C/C(=O)O)c2)cc1`, the activity change is 12.3% (inactive). In the case of `Cc1ccc(C(=O)N2CCC(n3nccc3NC(=O)Nc3cccc(F)c3)CC2)cn1`, the activity change was 8.12% (inactive). As to `CC(=O)Nc1cccc(-c2cc(NC=O)c3ncc(-c4ccc(F)c(Cl)c4)n3c2)c1`, the activity change is 18.8% (inactive). On to `COc1ccc(CN(C)C(=O)Cc2ccsc2)c(OC)c1OC`, for which the activity change was 40.4% (inactive). For `Cc1cc(C)cc(OCC(=O)NCc2cc(C)nc3ccccc23)c1`, the activity change was 14.8% (inactive). As for `Cc1nc2sc(C(=O)c3ccccc3)c(N)c2c2c1CCCC2`, the activity change is -96% (active). In the case of `COc1ccc(C(=O)Nc2sc(C)c(C)c2CN2CCOCC2)cc1`, the activity change is 14% (inactive). Regarding `CC(=O)c1c(C)[nH]c(C(=O)COC(=O)c2cccs2)c1C`, the activity change is 17.9% (inactive). Take `Cc1noc(C)c1COc1ccc(C(=O)NCCOc2ccccc2)cc1`: the activity change was -10.6% (inactive). With `CCOc1cc(/C=N/NC(=O)c2ccncc2)cc(Br)c1O`, the activity change was -14.1% (inactive).

Turning to `CC1(C)CC(=O)C=C(c2ccc(COC(=O)c3cc(F)cc(F)c3)cc2)C1=O`, the activity change is 16.9% (inactive). Regarding `O=C1OCC2=C1C(c1ccc(Cl)cc1)c1cc3c(cc1O2)OCO3` (centres undefined), the activity change was -0.909% (inactive). To `O=C(CSc1nc(C2CC2)nc2ccccc12)Nc1ccc2c(c1)OCCO2` belongs -71.5% (active); to `Cc1nnc(N(Cc2ccco2)C(=O)c2ccno2)s1`, -16.2% (inactive). To `Cc1ccc(COc2ccc(C(=O)NN)cc2)cc1` belongs -17.7% (inactive); to `Cn1nc(C(F)(F)F)c(C(=O)Nc2cccc(C(F)(F)F)c2)c1SCc1ccc(Cl)cc1`, -81.8% (active); to `Cc1ccccc1S(=O)(=O)NC(=O)C1(C)CCN1C(=O)C1(c2ccc(Cl)cc2)CC1` (centres undefined), 22.8% (inactive).

As to `CC(=O)Nc1cccc(-c2cc3nc(NCc4cccnc4)n(C)c(=O)c3s2)c1`, the activity change is -0.936% (inactive).

As to `CCCCN1CC(C)(C)[C@H](CC(=O)Nc2ccc(Br)cc2)C1=O`, the activity change was -25.6% (inactive).

For `O=C1CCN(CCc2ccccc2)CCN1CCOc1ccccc1`, the activity change is 23.9% (inactive).

For the compound `Cc1nccn1-c1ccc(NC(=O)[C@H]2O[C@@H](n3cnc4c(N)ncnc43)[C@H](O)[C@@H]2O)cc1`, the activity change is -25.6% (inactive).

Consider `OC(CNCc1ccc(Cl)c(Cl)c1)c1ccccc1` (centres undefined), for which the activity change is -69.4% (active). On to `CCOC(=O)[C@]12CCC=C1N(Cc1cccc3ccccc13)C(=O)[C@H](CC(=O)NCc1cccc(C(F)(F)F)c1)C2`, for which the activity change was -21.1% (inactive).

Consider `O=C(Nc1nnc(S(=O)(=O)N2CCCCCC2)s1)c1cccc(Br)c1`, for which the activity change was -9.2% (inactive).
